Data taken from PubChem BioAssay (EPA / NIEHS).
Inconclusive results are not listed. The source made the active and inactive calls. The calls were made as follows, unless noted: active = hit-call score of the fitted dose curve at least 0.9, where 1 is the maximum; inactive = score below 0.9.

Assays:
[1] = molecular target: Nuclear respiratory factor 1 (Homo sapiens) (UniProt Q16656); test: ATG_NRF1_CIS: Attagene CIS-FACTORIAL HepG2 Assay for human Nuclear Respiratory Factor 1 (NRF1) Orphan Gene (AID 2282987); details: HepG2 NRF1 cis-element reporter, Attagene multiplex; actives raise or lower the signal
In short: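 HepG2 cells transiently transfected with multiple reporter transcription units under cis-regulatory promoter control, so endogenous transcription-factor activity is read. After 24 h compound exposure, reporter mRNA quantified by RT-PCR, fluorescent labelling, HpaI digestion and capillary electrophoresis; bidirectional fitting versus DMSO.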

[2] = ATG_NFI_CIS: Attagene CIS-FACTORIAL HepG2 Assay for human Nuclear Factor I (NFI) (AID 2282989); details: HepG2 cis-regulatory reporter, NFI response element transcription; actives raise or lower the signal
In short: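 HepG2 cells transiently transfected with cis-element-driven multiplexed reporter transcription units, dosed for 24 h. Reporter mRNA quantified by RT-PCR, fluorescent labelling, HpaI digestion and capillary electrophoresis; bidirectional fit versus DMSO baseline.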

[3] = molecular target: Myc proto-oncogene protein (Homo sapiens) (UniProt P01106); test: ATG_Myc_CIS: Attagene CIS-FACTORIAL HepG2 Assay for human Myelocytomatosis (Myc) Proto-Oncogene Transcription Factor (AID 2282990); details: HepG2, Attagene cis-reporter transcription factor activity; actives raise or lower the signal
In short: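 Fluorescence intensity of reporter-specific cDNA fragments, separated by capillary electrophoresis, gives the signal. Transfected HepG2 cells carrying cis-promoter reporter constructs are incubated with compound for 24 h; DMSO serves as baseline.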

[4] = ATG_NF_kB_CIS: Attagene CIS-FACTORIAL HepG2 Assay for human Nuclear Factor Kappa B (NF-kB) (AID 2282991); details: HepG2 Attagene cis-factorial NF-kB reporter mRNA; actives raise or lower the signal
In short: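 HepG2 cells transiently transfected with multiplexed cis-element reporter units measuring endogenous transcription factor activity; reporter mRNA read 24 h after dosing by RT-PCR, fluorescent labelling, HpaI digestion and capillary electrophoresis. Bidirectional fit against DMSO baseline.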

[5] = ATG_NRF2_ARE_CIS: Attagene CIS-FACTORIAL HepG2 Assay for human Nuclear Factor Erythroid 2 Related Factor 2 (NFR2) response to Antioxidant Response Elements (ARE) (AID 2282992); details: HepG2 Attagene ARE/NRF2 reporter, transcription factor activity; actives raise or lower the signal;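 as to AC50: reporter mRNA level measured by RT-PCR and capillary electrophoresis fluorescence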
In short: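 Cis-factorial assay: transfected HepG2 reporter library, 24 h dosing, mRNA readout via RT-PCR/CE; DMSO-referenced bidirectional analysis.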

[6] = ATG_Oct_MLP_CIS: Attagene CIS-FACTORIAL HepG2 Assay for human Octamer-Binding Transcription Factor (Oct) (AID 2282993); details: HepG2 Attagene cis-factorial Oct reporter, mRNA; actives raise or lower the signal
In short: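 HepG2 cells transiently transfected with cis-promoter-driven multiplexed reporter transcription units, dosed for 24 h. Reporter mRNA quantified by RT-PCR, fluorescent labelling, HpaI digestion and capillary electrophoresis; bidirectional fits versus DMSO baseline.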

[7] = molecular target: Cellular tumor antigen p53 (Homo sapiens) (UniProt P04637); test: ATG_p53_CIS: Attagene CIS-FACTORIAL HepG2 Assay for human p53 Transcription Factor (AID 2282994); details: HepG2 p53 cis-element reporter, Attagene mRNA; actives raise or lower the signal
In short: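 Using HepG2 hepatoma cells carrying cis-acting multiplexed reporters, mRNA induction is detected after a 24 h exposure. Gain- and loss-of-signal responses are fitted relative to DMSO-treated cells.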

[8] = molecular target: human Peroxisome Proliferator-activated Receptor alpha (PPARa), PPARA (gene 5465) (UniProt Q07869); test: ATG_PPARa_TRANS: Attagene TRANS-FACTORIAL HepG2 Assay for human Peroxisome Proliferator-activated Receptor alpha (PPARa) (AID 2283001; active = hit-call score of the fitted dose curve at least 0.9, where 1 is the maximum)
In short: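 HepG2 cells transiently transfected with multiplexed GAL4-UAS reporters driven by exogenous chimeric NR-Gal4 proteins; reporter mRNA measured after 24 h dosing. Read-out by RT-PCR, 6-FAM labelling, HpaI digestion and capillary electrophoresis; gain of signal versus DMSO.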

[9] = molecular target: human Peroxisome Proliferator-activated Receptor delta (PPARd), PPARD (gene 5467) (UniProt Q03181); test: ATG_PPARd_TRANS: Attagene TRANS-FACTORIAL HepG2 Assay for human Peroxisome Proliferator-activated Receptor delta (PPARd) (AID 2283002; active = hit-call score of the fitted dose curve at least 0.9, where 1 is the maximum)
In short: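 Fluorescence from capillary electrophoresis of labelled RT-PCR reporter fragments gives the signal; DMSO sets baseline. Cells: HepG2 transiently carrying GAL4-UAS reporter units plus chimeric nuclear receptor-Gal4 proteins, exposed to chemicals for 24 h.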

[10] = molecular target: human Retinoic Acid Receptor beta (RARb), RARB (gene 5915) (UniProt P10826); test: ATG_RARb_TRANS: Attagene TRANS-FACTORIAL HepG2 Assay for human Retinoic Acid Receptor beta (AID 2283004; active = hit-call score of the fitted dose curve at least 0.9, where 1 is the maximum)
In short: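 HepG2, transient MRTU transfection, NR–Gal4 chimera, 24 h treatment; RT-PCR plus CE fluorescence detection of reporter mRNA; gain of signal vs DMSO.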

[11] = molecular target: Retinoic acid receptor alpha (Homo sapiens) (UniProt P10276); test: ATG_RARa_TRANS: Attagene TRANS-FACTORIAL HepG2 Assay for human Retinoic Acid Receptor alpha (RARa) (AID 2283005; active = hit-call score of the fitted dose curve at least 0.9, where 1 is the maximum)
In short: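 HepG2 transiently transfected with multiplex GAL4-UAS reporter units including a human RARa–GAL4 chimera; 24 h compound exposure. Reporter mRNA quantified by RT-PCR, 6-FAM labeling and capillary electrophoresis; gain of signal versus DMSO.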

[12] = molecular target: Peroxisome proliferator-activated receptor gamma (Homo sapiens) (UniProt P37231); test: ATG_PPARg_TRANS: Attagene TRANS-FACTORIAL HepG2 Assay for human Peroxisome Proliferator-activated Receptor-gamma (PPARg) (AID 2283007; active = hit-call score of the fitted dose curve at least 0.9, where 1 is the maximum)
In short: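 HepG2 cells transiently transfected with multiplexed GAL4-UAS reporter units and exogenous chimeric NR-Gal4 proteins; reporter mRNA quantified after 24 h compound exposure by RT-PCR, fluorescent labelling, HpaI digestion and capillary electrophoresis; gain-of-signal fitted versus DMSO baseline.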

[13] = molecular target: Nuclear receptor subfamily 1 group I member 2 (Homo sapiens) (UniProt O75469); test: ATG_PXR_TRANS: Attagene TRANS-FACTORIAL HepG2 Assay for human Pregnane X Receptor (PXR) (AID 2283008; active = hit-call score of the fitted dose curve at least 0.9, where 1 is the maximum)
In short: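 Fluorescence intensity of FAM-labelled, HpaI-digested reporter amplicons, separated by capillary electrophoresis, quantifies induction. HepG2 cells with PXR-Gal4 trans-reporter system were exposed 24 h; DMSO defines baseline.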

[14] = molecular target: human Retinoic Acid Receptor gamma (RARg), RARG (gene 5916) (UniProt P13631); test: ATG_RARg_TRANS: Attagene TRANS-FACTORIAL HepG2 Assay for human Retinoic Acid Receptor gamma (RARg) (AID 2283009; active = hit-call score of the fitted dose curve at least 0.9, where 1 is the maximum)
In short: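 Transient transfection of HepG2 with multi-reporter constructs, then 24 h chemical treatment. Total RNA isolated, reverse-transcribed, PCR-amplified, fluorescently labelled and resolved by capillary electrophoresis; activity scored as mRNA induction versus DMSO.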

[15] = BSK_3C_TissueFactor: BioMAP Diversity Plus: 3C Assay for Tissue Factor Biomarker Activity (AID 2282997); details: BioMAP 3C HUVEC, tissue factor biomarker readout; actives raise or lower the signal
In short: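 Values derive from bidirectional curve fitting against DMSO of Tissue Factor ELISA signals, taken 24 h after dosing primary human umbilical vein endothelial cells.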

[16] = BSK_3C_uPAR: BioMAP Diversity Plus: 3C Assay for Urokinase-type plasminogen activator receptor (uPAR) Biomarker Activity (AID 2282998); details: BioMAP 3C HUVEC, uPAR biomarker ELISA; actives raise or lower the signal
In short: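 Human umbilical vein endothelial primary cells were exposed to test chemical for 24 h. Cell-surface uPAR was then quantified by ELISA, and responses were fitted bidirectionally against DMSO as negative control and baseline.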

[17] = BSK_3C_VCAM1: BioMAP Diversity Plus: 3C Assay for Vascular cell adhesion molecule 1 (VCAM1) Biomarker Activity (AID 2282999); details: BioMAP 3C HUVEC, VCAM1 ELISA, cytokine-stimulated; actives raise or lower the signal
In short: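 Human umbilical vein endothelial cells (3C system), biomarker read by ELISA 24 h after dosing; bidirectional fit against DMSO baseline. Cytotoxicity tracked by SRB total-protein staining in parallel cultures at biomarker time.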

[18] = BSK_4H_Eotaxin3: BioMAP Diversity Plus: 4H Assay for Eotaxin 3 Biomarker Activity (AID 2283000); details: primary human endothelial cells (HUVEC); actives raise or lower the signal
In short: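 Endothelial primary cells (human umbilical vein) exposed to compound for 24 h. ELISA detection of Eotaxin-3.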

[19] = read-out: Intercellular Adhesion Molecule 1 (ICAM1), ICAM1 (gene 3383); test: BSK_3C_ICAM1: BioMAP Diversity Plus: 3C Assay for Intercellular Adhesion Molecule 1 (ICAM1) Biomarker Activity (AID 2283003); details: primary human endothelial cells (HUVEC); actives raise or lower the signal
In short: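 ICAM-1 levels measured by ELISA after HUVEC cultures in the 3C system had been dosed for 24 h. Gain or loss of signal relative to DMSO was fitted in both directions.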

[20] = BSK_3C_Proliferation: Cell Proliferation Assessment in the BioMAP Diversity Plus: 3C Assay (AID 2283006); details: primary human endothelial cells (HUVEC);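 as to AC50: potency may reflect either rise or fall in cell number versus DMSO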
In short: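 Read-out is total protein by SRB absorbance at 560 nm, taken as a proxy for relative cell number. Primary human umbilical vein endothelium cultured below confluence was dosed for 48 h, TCA-fixed and SRB-stained; curves were fitted bidirectionally versus DMSO.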

Measured: AC50

human Peroxisome Proliferator-activated Receptor alpha (PPARa), PPARA (gene 5465), sequence (Q07869 whole entry, looked up, the tested form may be a part): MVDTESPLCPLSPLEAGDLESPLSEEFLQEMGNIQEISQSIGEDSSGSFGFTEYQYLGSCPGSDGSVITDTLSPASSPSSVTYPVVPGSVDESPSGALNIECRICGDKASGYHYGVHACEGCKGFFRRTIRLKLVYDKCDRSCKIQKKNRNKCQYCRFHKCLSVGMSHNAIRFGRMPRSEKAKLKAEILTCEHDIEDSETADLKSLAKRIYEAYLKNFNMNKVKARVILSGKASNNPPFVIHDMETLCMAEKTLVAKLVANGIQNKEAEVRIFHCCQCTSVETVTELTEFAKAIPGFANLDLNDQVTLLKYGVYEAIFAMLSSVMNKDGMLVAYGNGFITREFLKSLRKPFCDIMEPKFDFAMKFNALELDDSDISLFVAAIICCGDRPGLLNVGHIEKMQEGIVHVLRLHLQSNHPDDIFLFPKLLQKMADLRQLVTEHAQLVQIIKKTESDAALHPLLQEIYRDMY
human Retinoic Acid Receptor beta (RARb), RARB (gene 5915), sequence (P10826 whole entry, looked up, the tested form may be a part): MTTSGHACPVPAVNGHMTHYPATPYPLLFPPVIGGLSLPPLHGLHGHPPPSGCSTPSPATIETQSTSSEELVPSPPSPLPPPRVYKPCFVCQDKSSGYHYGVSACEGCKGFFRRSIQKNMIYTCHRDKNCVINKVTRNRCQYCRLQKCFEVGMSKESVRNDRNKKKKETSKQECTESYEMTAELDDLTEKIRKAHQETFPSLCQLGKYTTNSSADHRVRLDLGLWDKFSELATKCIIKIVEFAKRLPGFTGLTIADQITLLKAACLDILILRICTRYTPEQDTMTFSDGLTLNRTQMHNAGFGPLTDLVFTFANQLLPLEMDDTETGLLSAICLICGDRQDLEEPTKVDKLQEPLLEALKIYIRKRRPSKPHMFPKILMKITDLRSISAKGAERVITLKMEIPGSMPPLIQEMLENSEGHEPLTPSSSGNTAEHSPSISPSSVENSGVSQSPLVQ
Myc proto-oncogene protein (Homo sapiens), sequence (P01106 whole entry, looked up, the tested form may be a part): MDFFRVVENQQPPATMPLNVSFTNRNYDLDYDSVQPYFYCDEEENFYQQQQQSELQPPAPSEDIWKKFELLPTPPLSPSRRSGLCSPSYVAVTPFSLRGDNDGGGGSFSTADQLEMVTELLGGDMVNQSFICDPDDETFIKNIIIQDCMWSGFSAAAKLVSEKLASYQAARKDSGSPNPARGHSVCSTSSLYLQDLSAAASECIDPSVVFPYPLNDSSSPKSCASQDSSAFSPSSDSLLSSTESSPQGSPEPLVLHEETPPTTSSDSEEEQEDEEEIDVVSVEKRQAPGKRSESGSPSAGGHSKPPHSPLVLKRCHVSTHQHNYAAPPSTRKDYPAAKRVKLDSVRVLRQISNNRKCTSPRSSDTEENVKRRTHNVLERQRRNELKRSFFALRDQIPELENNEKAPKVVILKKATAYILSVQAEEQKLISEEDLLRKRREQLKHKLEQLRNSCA
Peroxisome proliferator-activated receptor gamma (Homo sapiens), sequence (P37231 whole entry, looked up, the tested form may be a part): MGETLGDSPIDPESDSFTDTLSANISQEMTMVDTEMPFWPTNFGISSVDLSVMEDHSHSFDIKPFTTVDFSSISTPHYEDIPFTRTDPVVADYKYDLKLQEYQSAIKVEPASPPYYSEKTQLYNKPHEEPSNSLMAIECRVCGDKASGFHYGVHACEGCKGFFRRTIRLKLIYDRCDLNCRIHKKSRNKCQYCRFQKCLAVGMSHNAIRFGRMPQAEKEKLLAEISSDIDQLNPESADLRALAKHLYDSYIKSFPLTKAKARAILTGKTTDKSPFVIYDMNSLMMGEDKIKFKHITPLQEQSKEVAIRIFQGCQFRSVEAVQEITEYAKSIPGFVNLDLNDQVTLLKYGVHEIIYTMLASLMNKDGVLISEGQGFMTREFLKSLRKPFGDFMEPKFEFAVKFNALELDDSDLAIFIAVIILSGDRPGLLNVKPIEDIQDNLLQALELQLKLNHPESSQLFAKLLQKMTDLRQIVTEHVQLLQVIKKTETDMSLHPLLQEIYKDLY
Retinoic acid receptor alpha (Homo sapiens), sequence (P10276 whole entry, looked up, the tested form may be a part): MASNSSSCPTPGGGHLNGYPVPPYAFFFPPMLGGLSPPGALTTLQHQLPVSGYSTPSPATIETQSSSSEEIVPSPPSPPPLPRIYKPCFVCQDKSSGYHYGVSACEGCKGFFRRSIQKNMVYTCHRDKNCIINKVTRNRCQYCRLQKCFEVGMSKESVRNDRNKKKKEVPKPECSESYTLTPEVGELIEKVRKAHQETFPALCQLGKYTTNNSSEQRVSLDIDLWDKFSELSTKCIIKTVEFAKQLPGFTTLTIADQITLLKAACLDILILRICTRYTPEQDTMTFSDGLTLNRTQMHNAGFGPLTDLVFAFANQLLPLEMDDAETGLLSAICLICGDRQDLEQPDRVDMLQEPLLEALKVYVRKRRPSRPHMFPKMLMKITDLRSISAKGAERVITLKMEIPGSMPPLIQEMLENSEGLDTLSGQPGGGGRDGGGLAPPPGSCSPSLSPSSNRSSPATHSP
Cellular tumor antigen p53 (Homo sapiens), sequence (P04637 whole entry, looked up): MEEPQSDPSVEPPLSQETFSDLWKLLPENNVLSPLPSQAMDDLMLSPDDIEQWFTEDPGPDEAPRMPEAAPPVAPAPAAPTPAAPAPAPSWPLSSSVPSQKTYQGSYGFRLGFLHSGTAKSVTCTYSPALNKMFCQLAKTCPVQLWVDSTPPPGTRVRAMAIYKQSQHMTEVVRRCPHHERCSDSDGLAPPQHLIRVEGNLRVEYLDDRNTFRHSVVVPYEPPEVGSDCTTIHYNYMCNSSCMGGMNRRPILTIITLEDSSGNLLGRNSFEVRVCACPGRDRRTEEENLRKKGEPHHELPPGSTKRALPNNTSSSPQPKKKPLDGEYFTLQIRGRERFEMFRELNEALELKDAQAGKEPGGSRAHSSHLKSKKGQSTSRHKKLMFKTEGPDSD
Nuclear respiratory factor 1 (Homo sapiens), sequence (Q16656 whole entry, looked up): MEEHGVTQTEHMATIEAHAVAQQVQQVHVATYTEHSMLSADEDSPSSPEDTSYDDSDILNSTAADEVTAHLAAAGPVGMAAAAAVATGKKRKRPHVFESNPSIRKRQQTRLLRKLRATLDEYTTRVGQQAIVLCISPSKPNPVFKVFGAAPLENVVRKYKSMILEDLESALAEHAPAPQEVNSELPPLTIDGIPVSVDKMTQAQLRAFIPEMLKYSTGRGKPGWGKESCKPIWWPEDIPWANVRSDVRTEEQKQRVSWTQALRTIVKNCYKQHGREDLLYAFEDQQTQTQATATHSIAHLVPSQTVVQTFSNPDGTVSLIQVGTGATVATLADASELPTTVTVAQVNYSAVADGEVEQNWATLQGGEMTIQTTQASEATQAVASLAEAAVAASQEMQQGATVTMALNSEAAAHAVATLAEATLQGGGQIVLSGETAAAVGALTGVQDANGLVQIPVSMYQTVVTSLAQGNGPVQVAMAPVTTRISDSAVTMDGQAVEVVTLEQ
Nuclear receptor subfamily 1 group I member 2 (Homo sapiens), sequence (O75469 whole entry, looked up, the tested form may be a part): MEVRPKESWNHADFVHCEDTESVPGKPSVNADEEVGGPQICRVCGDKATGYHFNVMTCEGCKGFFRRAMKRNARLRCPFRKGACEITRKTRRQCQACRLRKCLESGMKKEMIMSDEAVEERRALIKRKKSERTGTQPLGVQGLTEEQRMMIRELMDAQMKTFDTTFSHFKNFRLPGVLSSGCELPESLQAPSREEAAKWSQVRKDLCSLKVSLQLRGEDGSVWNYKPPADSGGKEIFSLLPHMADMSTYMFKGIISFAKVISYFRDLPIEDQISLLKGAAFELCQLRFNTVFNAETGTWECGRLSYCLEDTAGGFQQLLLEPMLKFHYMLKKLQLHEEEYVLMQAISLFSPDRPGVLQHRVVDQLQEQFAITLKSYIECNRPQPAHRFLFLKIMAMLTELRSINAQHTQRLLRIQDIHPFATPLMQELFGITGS
human Peroxisome Proliferator-activated Receptor delta (PPARd), PPARD (gene 5467), sequence (Q03181 whole entry, looked up, the tested form may be a part): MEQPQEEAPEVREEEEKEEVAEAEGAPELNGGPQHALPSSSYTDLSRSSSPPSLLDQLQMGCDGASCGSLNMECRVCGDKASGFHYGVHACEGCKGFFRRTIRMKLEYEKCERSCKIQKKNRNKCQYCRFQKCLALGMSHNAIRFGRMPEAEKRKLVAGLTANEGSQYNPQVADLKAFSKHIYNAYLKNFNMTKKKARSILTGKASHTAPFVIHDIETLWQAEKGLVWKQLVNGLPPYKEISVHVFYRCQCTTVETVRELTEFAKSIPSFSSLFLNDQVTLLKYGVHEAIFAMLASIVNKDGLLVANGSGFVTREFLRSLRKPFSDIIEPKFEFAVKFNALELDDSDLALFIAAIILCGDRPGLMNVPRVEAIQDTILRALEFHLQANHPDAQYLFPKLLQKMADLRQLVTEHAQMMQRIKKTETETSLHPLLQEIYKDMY
human Retinoic Acid Receptor gamma (RARg), RARG (gene 5916), sequence (P13631 whole entry, looked up): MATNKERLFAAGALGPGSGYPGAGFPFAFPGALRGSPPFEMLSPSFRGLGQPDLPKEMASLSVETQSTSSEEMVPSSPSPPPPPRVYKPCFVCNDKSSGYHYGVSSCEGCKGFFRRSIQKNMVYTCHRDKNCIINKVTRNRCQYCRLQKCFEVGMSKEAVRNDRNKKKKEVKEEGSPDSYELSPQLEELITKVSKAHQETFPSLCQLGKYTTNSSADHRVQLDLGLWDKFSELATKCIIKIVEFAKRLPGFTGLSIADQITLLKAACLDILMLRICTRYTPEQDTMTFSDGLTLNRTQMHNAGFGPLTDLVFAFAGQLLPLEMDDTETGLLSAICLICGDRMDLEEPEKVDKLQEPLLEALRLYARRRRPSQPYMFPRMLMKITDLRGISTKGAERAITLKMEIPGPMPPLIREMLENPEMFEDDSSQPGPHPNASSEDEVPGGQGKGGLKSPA

CC(O)C#CC(C)O (configuration not stated)
inactive: [6] | [8] | [9] | [10] | [11] | [13] | [14]
active: [1] 143 µM | [2] 127 µM | [3] 53.3 µM | [4] 84 µM | [5] 24.9 µM | [7] 167 µM | [12] 41.1 µM

CCN(CC)c1ccc2c(c1)Oc1cc(N(CC)CC)ccc1C21OC(=O)c2ccccc21
inactive: [1] | [2] | [3] | [4] | [6] | [7] | [17] | [18] | [9] | [19]
active: [5] 34.8 µM | [15] 2.97 µM | [16] 11.2 µM | [20] 5.03 µM | [12] 17.6 µM | [13] 348 nM

CC1=CC2C3C=CC(C3)C2C1C (configuration not stated)
inactive: [1] | [3] | [4] | [6] | [15] | [16] | [17] | [18] | [9] | [19] | [20] | [12]
active: [2] 100 µM | [5] 50.6 µM | [7] 80.4 µM | [13] 387 nM

Cc1cc(O)c(C(C)(C)C)cc1C(C)(C)C
active: [5] 11.1 µM | [15] 3.4 µM | [16] 3.82 µM | [17] 4.42 µM | [18] 4.12 µM | [19] 8.46 µM | [20] 2.36 µM | [13] 3470 nM
inactive: [1] | [2] | [3] | [4] | [6] | [7] | [9] | [10] | [11] | [12] | [14]

NC(O)(C(F)(F)F)C(F)(F)F
inactive: [1] | [2] | [3] | [4] | [5] | [6] | [7] | [15] | [16] | [17] | [18] | [9] | [19] | [20] | [13]

O=C1C=CC(=O)N1c1ccccc1
inactive: [1] | [2] | [3] | [4] | [6] | [7] | [8] | [10] | [11] | [12]
active: [5] 53.8 µM

C#CC(O)CCC (configuration not stated)
inactive: [1] | [2] | [3] | [4] | [5] | [6] | [7] | [8] | [10] | [12] | [13]
